In all, about 33,000 sequences were measured (“e-score”: median about -0.038, highest 2% from about 0.33 on). The entries come from a sample that favours the highest values as a whole.

The target in the assay is T1, GST-Rok-C97-191 (Bacillus subtilis subsp. subtilis str. …, UniProt O34857 97-191).
T1 sequence: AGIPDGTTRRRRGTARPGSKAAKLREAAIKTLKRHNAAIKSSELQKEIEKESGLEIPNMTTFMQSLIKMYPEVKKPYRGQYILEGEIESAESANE
In words: protein binding microarray; Rok is a gene silencer of Bacillus subtilis; high values mean tight binding. Particulars: protein: recombinant; tags: GST (pTH5325, pDEST15-Magic modified); dsDNA, one strand shown. Summed up: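 Every oligonucleotide joins a 25-mer constant primer to a 35-mer variable part drawn from a de Bruijn sequence of order 10, so each non-palindromic 8-mer appears at least 32 times and each palindromic 8-mer 16 times. The preference for every 8-mer is reported as a unitless, rank-based enrichment score (E-score). This score spans 0.5 for the most favored 8-mer to −0.5 for the most disfavored.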
Take GATATAGA: the binding signal was 0.244 E-score.

Regarding ATAGGTAA, the binding signal is 0.225 E-score.

As to GATTTATA, the binding signal is 0.304 E-score.

With GATAGAAC, the binding signal was determined as 0.289 E-score.

As to AGTAATTG, the binding signal came out at 0.31 E-score.

With CTAGACCA, the binding signal was determined as -0.196 E-score.

Consider AAGTAGAA, for which the binding signal turned out to be 0.363 E-score.

Turning to AAGCATGG, the binding signal stood at -0.183 E-score.

Take ACTACTTA: the binding signal is 0.415 E-score.

Turning to AGACTACC, the binding signal stood at 0.268 E-score.

Consider GCGGGAGA, for which the binding signal was -0.111 E-score.

On to CTGGTAGA, for which the binding signal was determined as 0.324 E-score.

Turning to CTATACTA, the binding signal is 0.301 E-score.

In the case of AATAGTCA, the binding signal is 0.186 E-score.

Regarding ATAGATAA, the binding signal amounted to 0.325 E-score.

As for TCTTAAAA, the binding signal was -0.0115 E-score.

TATATTAA: the binding signal came to 0.387 E-score.

As to AGGTTCAG, the binding signal is 0.0249 E-score.

Turning to GACTCATA, the binding signal is -0.063 E-score.

In the case of TAATTTAA, the binding signal is 0.396 E-score.

Regarding TACTGAGA, the binding signal was 0.0745 E-score.

AAATAGTA: the binding signal amounted to 0.427 E-score.

On to AAACTTCA, for which the binding signal was 0.0505 E-score.

On to ACAAGTCT, for which the binding signal was determined as -0.182 E-score.

Consider ATTCATCA, for which the binding signal was 0.0772 E-score.

Consider ATTCGCGG, for which the binding signal turned out to be -0.0504 E-score.

As for TATAAATA, the binding signal turned out to be 0.381 E-score.

Regarding GTAGTGCA, the binding signal was 0.015 E-score.

ATTGTCCG: the binding signal is -0.0512 E-score.

For CTACCTAC, the binding signal turned out to be 0.376 E-score.

Take CCTGAAAC: the binding signal is -0.0142 E-score.

CTATCTAC: the binding signal was determined as 0.433 E-score.

On to ATGACGTA, for which the binding signal was determined as -0.0485 E-score.

For the sequence CCTATTCG, the binding signal came to -0.0809 E-score.

With GCACTACC, the binding signal came to 0.0373 E-score.

As to GCTGATTA, the binding signal was determined as 0.0269 E-score.

On to TCCCTCGA, for which the binding signal is -0.0813 E-score.

On to GACAGGCA, for which the binding signal amounted to -0.106 E-score.

For the sequence ACCGCTCG, the binding signal was found to be -0.0635 E-score.

CGAGTCCG: the binding signal is -0.192 E-score.

In the case of GTACCACA, the binding signal was 0.0685 E-score.

Take GCTAGGCA: the binding signal was -0.0675 E-score.

As to ATAGATTG, the binding signal amounted to 0.304 E-score.

On to GTTAGAAC, for which the binding signal stood at 0.125 E-score.

For the sequence AGCGGTAG, the binding signal is 0.33 E-score.

On to ACCACAGA, for which the binding signal came out at 0.0469 E-score.

On to CGTCTGAA, for which the binding signal is -0.0845 E-score.

GGTAAAAC: the binding signal is 0.121 E-score.

Turning to CTACCTAG, the binding signal was 0.243 E-score.

For the sequence AACAACTT, the binding signal came to 0.144 E-score.

Turning to CAAAACTA, the binding signal was found to be 0.401 E-score.

For ATTATTAG, the binding signal amounted to 0.325 E-score.

ATAAATAT: the binding signal was 0.369 E-score.

Take CTCGGAGC: the binding signal was 0.0375 E-score.

For the sequence AAGTTCCA, the binding signal was -0.0431 E-score.

With CCGGCAAG, the binding signal was -0.0857 E-score.

In the case of AAATACTA, the binding signal came out at 0.434 E-score.

On to ACTATCTA, for which the binding signal is 0.364 E-score.

Regarding ATACTAGA, the binding signal was found to be 0.305 E-score.

In the case of CACGAAGC, the binding signal was -0.104 E-score.

Consider GAATGTAC, for which the binding signal came out at 0.304 E-score.

On to ATAGTATC, for which the binding signal turned out to be 0.278 E-score.

Take ATTCGACC: the binding signal was determined as -0.138 E-score.

For the sequence AGCGCAAG, the binding signal is -0.0906 E-score.

ACCACTCG: the binding signal is -0.181 E-score.

Regarding ACAAACTA, the binding signal came out at 0.382 E-score.

On to CTGTATAA, for which the binding signal is 0.215 E-score.

Consider ACTGCGCG, for which the binding signal was -0.0406 E-score.

As to CTGATATA, the binding signal was found to be 0.258 E-score.

Take AAATTTAG: the binding signal is 0.242 E-score.

For the sequence ATACTGTG, the binding signal was -0.082 E-score.

As to TATTTCCA, the binding signal came out at 0.228 E-score.

As for CTCGGGAC, the binding signal was -0.0122 E-score.

For the sequence AGCTCTTA, the binding signal is 0.106 E-score.

As for AACTATAG, the binding signal stood at 0.327 E-score.

Take CCAAACCA: the binding signal was -0.102 E-score.

Take CACTAATA: the binding signal amounted to 0.33 E-score.

With TACCGGAA, the binding signal was -0.0058 E-score.

Regarding TATCTACA, the binding signal turned out to be 0.361 E-score.

With CGAAAACA, the binding signal was 0.348 E-score.

For the sequence GTGTACAA, the binding signal came out at 0.213 E-score.

ATTGGGGA: the binding signal came out at -0.0754 E-score.

With ATGTCCAC, the binding signal was -0.0386 E-score.

On to CGAATATA, for which the binding signal is 0.245 E-score.

For the sequence CTAGTATC, the binding signal is 0.111 E-score.

In the case of GAAATTAC, the binding signal amounted to 0.359 E-score.

Turning to CTATATGC, the binding signal was determined as 0.209 E-score.

Take GAGAAATC: the binding signal was found to be 0.0248 E-score.

As for AATTTACA, the binding signal is 0.331 E-score.

Consider AAATTTTC, for which the binding signal was determined as 0.182 E-score.

For CCTAAATA, the binding signal was found to be 0.155 E-score.

AATTTCAG: the binding signal came out at 0.153 E-score.

As to ACATAGTA, the binding signal was determined as 0.298 E-score.

For CCATATAG, the binding signal amounted to 0.129 E-score.

Take TAAGGCAA: the binding signal was 0.0603 E-score.

On to CCGGACCG, for which the binding signal worked out at -0.0456 E-score.

In the case of ATATTATC, the binding signal was 0.245 E-score.

ATACTGAA: the binding signal came out at 0.0579 E-score.

Regarding GAGTAGTA, the binding signal was found to be 0.305 E-score.

As for GATTTGTA, the binding signal came out at 0.176 E-score.

CTAAATAC: the binding signal was 0.287 E-score.

With ACACTACT, the binding signal was 0.18 E-score.

For AGGCACAT, the binding signal came to -0.0618 E-score.

With CAAATTAC, the binding signal is 0.33 E-score.

Consider ATTGGTAA, for which the binding signal is 0.258 E-score.

For the sequence ACATACGC, the binding signal was -0.0272 E-score.

As to GATTCTGC, the binding signal is 0.0425 E-score.

As for GAACGTTA, the binding signal was determined as 0.178 E-score.

For the sequence GTATTCGA, the binding signal turned out to be 0.15 E-score.

In the case of TACTACGA, the binding signal was 0.291 E-score.

Turning to CATAGAAA, the binding signal worked out at 0.105 E-score.

As to ATTTTGTA, the binding signal turned out to be 0.228 E-score.

Consider GGCGGCGA, for which the binding signal was -0.142 E-score.

As for CTCGCATC, the binding signal turned out to be -0.126 E-score.

Take CTACCTTA: the binding signal worked out at 0.264 E-score.

Consider CCAAATAC, for which the binding signal turned out to be 0.137 E-score.

Regarding ATATTATG, the binding signal came out at 0.0424 E-score.

With ACGCGGGA, the binding signal amounted to -0.0896 E-score.

For the sequence ATACCTAC, the binding signal came out at 0.333 E-score.

On to GACATATA, for which the binding signal is 0.307 E-score.

Take ATCTATAA: the binding signal came out at 0.355 E-score.

ATTACCTG: the binding signal came to 0.0992 E-score.

For CCTTAGAC, the binding signal was -0.116 E-score.

Consider CTATAGTC, for which the binding signal was determined as 0.122 E-score.

Regarding CTTATTAC, the binding signal is 0.332 E-score.

For GACAGACA, the binding signal worked out at -0.102 E-score.

For the sequence CGTGTAGC, the binding signal came out at -0.0895 E-score.

CATATTAC: the binding signal worked out at 0.22 E-score.

In the case of AATGCCCT, the binding signal was 0.0279 E-score.

On to CTTTAGGC, for which the binding signal was -0.0933 E-score.

With GTACAGTA, the binding signal was 0.283 E-score.

Turning to AGTAGAAA, the binding signal was found to be 0.448 E-score.

For ACCAGACG, the binding signal came to -0.153 E-score.

On to ACAGTTGA, for which the binding signal was 0.152 E-score.

GTCACAAA: the binding signal was found to be 0.0798 E-score.

For the sequence GACTAAAA, the binding signal was 0.144 E-score.

Regarding ATCTACAC, the binding signal was 0.273 E-score.

For the sequence AGAGCCAA, the binding signal was -0.0861 E-score.

On to CGGTAAAC, for which the binding signal was 0.0274 E-score.

As for GGTAGTTA, the binding signal is 0.4 E-score.

Consider CCGTCGAA, for which the binding signal turned out to be 0.0267 E-score.

As to ATCTACTA, the binding signal worked out at 0.456 E-score.

CGATCTAC: the binding signal worked out at 0.335 E-score.

On to ATATATAC, for which the binding signal was 0.367 E-score.

As to ATGTAATA, the binding signal stood at 0.32 E-score.

With CAACGGTA, the binding signal is 0.207 E-score.

Take ATGCAGTC: the binding signal was -0.0482 E-score.

With GTTGAAAA, the binding signal is -0.013 E-score.

For the sequence ACTAGTCG, the binding signal is 0.181 E-score.

As to GGAGAAAC, the binding signal is -0.116 E-score.

For the sequence TGCCAACA, the binding signal came out at 0.0271 E-score.

Regarding GCTAATAA, the binding signal was determined as 0.212 E-score.

Take ATGGACGC: the binding signal amounted to -0.141 E-score.

For the sequence ATCTTAGG, the binding signal was -0.016 E-score.

As to GTACGTAA, the binding signal amounted to 0.0489 E-score.

As to ATACTACA, the binding signal is 0.388 E-score.

AGTTATAC: the binding signal was 0.241 E-score.

Consider TGCCTAAA, for which the binding signal was found to be -0.0357 E-score.

In the case of AAGCCTCA, the binding signal amounted to -0.158 E-score.

On to CTATTATC, for which the binding signal was determined as 0.211 E-score.

As to GATTCTAC, the binding signal came out at 0.406 E-score.

Turning to AAAATAGT, the binding signal stood at 0.404 E-score.

With GCATACTA, the binding signal is 0.241 E-score.

For CAAATATC, the binding signal is 0.231 E-score.

AGTTCTAG: the binding signal worked out at 0.236 E-score.

Turning to AACAGCTC, the binding signal was 0.087 E-score.

In the case of AGTAATAC, the binding signal was 0.274 E-score.

As for GATTTCAA, the binding signal was 0.0221 E-score.

Turning to CTAGCCGC, the binding signal was determined as -0.192 E-score.

Turning to ATGACCCA, the binding signal turned out to be -0.129 E-score.

With TAAAAGGA, the binding signal was -0.0824 E-score.

Regarding GAAAAATA, the binding signal came out at 0.273 E-score.

The values are drawn from article PMC6212790, “How bacterial xenogeneic silencer rok distinguishes foreign from self DNA in its resident genome”.
